About 2,100 (3.2%) of roughly 65,000 compounds showed an effect of 50% or more. The median lay at about -52%. Shown is part of a subset that was picked to be rich in strong results.
Each molecule was assayed on Plasmodium falciparum (assay: Screen against P. falciparum Asexual Blood Stage (ABS), at 5uM). Details: tested at 5 uM.
Format: functional, Dd2

| SMILES | INHIBITION |
| --- | --- |
| CC(Cn1ccnc1)NC(=O)N1CCN(Cc2ccsc2)CC1 (configuration not stated) | 58.4% |
| CC(C)NC(=O)C1(CC2CC(c3ccc(F)cc3)=NO2)CCNCC1 (configuration not stated) | -90.4% |
| CS(=O)(=O)N1CCCC1CS(=O)(=O)c1ccccc1 (configuration not stated) | -100% |
| c1ccc(-c2nnc3n2CCN(Cc2ccc4c(c2)OCCO4)C3)cc1 | 58.5% |
| CCCN(C(=O)c1ccncc1)c1nc2c(s1)CCc1c-2cnn1C | 55.6% |
| Cc1ccc(N2CCC3(CCN(Cc4ccccn4)CC3)CC2)nn1 | -21.1% |
| Cc1cc(C)n(CC2CCCN2C(=O)c2ccc3[nH]cnc3c2)n1 (configuration not stated) | -163% |
| CN(C)C(=O)C1CN(Cc2ccsc2)Cc2ccnn2C1 (configuration not stated) | -99.4% |
| Cc1nc(CN2CCCC(CCc3ccc(F)cc3F)C2)c[nH]1 (configuration not stated) | 57.6% |
| Cn1cc(CN2CCCC3(COCCN(Cc4c[nH]nn4)C3)C2)cn1 (configuration not stated) | -58.4% |
| Cc1cc(Nc2cnccn2)cc(C2CCCNC2)n1 (configuration not stated) | -27.1% |
| c1ccc(NCc2cnc3n2CCN(C2CCOC2)CC3)nc1 (configuration not stated) | -124% |
| Cc1ccc(N2CCCC(NCc3nnc(-c4ccco4)o3)C2)nn1 (configuration not stated) | 50.3% |
| Fc1ccc(CN2CCCCC2Cn2cncn2)c2ncccc12 (configuration not stated) | 65.8% |
| CC(C)c1ncc(Cl)c(C(=O)N2CCN(C3CCCC3)CC2)n1 | -16.7% |
| CN1CC2(CCN(c3nc(N)nc4c3CCNC4)CC2)OC1=O | -71.4% |
| COC(=O)c1ccc(S(=O)(=O)NCc2cccnc2N(C)C)cc1 | -8.55% |
| COc1ccc(CNC2CCN(c3ccccc3)C2)c(OC)c1OC (configuration not stated) | 55.2% |
| Cc1ccc2c(c1)OCCCC2NCc1nnc2n1CCCCC2 (configuration not stated) | -139% |
| CC1CN(Cc2cccc(C#N)c2)CCN1c1ccc2nncn2n1 (configuration not stated) | 50.9% |
| c1cc(CCN2CCC(NCc3ccsc3)CC2)ccn1 | -8.86% |
| CC(C)c1noc(CN(Cc2ccccc2)C2CC2)n1 | -119% |
| Cc1nc(CN2CCC(c3nc4cc(Cl)ccc4o3)CC2)oc1C | -53.1% |
| Cc1oc(-c2ccccc2)nc1CN1CCC(c2ccnn2C)CC1 | -18.9% |

| SMILES | INHIBITION |
| --- | --- |
| COCC(=O)N1CCC(c2nc3ccc(-c4ccncc4)cn3n2)CC1 | -48.7% |
| OCCN(CCO)Cc1ccc(Br)c2cccnc12 | -26.05% |
| Cc1noc(C)c1CN1CC[C@H]2OCC[C@@H](C(=O)NCC3CC3)[C@H]2C1 | -48.5% |
| COc1ccccc1C1(CNc2cn[nH]c(=O)c2Cl)CCOCC1 | -28.1% |
| CNS(=O)(=O)CCCN1CCCCCC1c1ccc(C)o1 (configuration not stated) | 10.3% |
| CN(C)CC1CN(Cc2nc(-c3cccnc3)no2)CCO1 (configuration not stated) | -51.1% |
| CCc1cc(C(F)(F)F)n2nc(C3CCCN3C(=O)COC)cc2n1 (configuration not stated) | -17.9% |
| CN1CCCCCC1C(=O)N1CCN(c2ccccc2C#N)CC1 (configuration not stated) | 60.4% |
| O=C(c1cccnc1)N1CCC2(CCN(C(=O)N3CCCC3)CC2)C1 | -71.7% |
| Cc1cc(C)n(CC(C)Nc2nc(C)nc3c2CCNC3)n1 (configuration not stated) | 2.63% |
| CS(=O)(=O)N1Cc2ccnn2CC(C(=O)NCc2cccnc2)C1 (configuration not stated) | -95.4% |
| O=C(NCC1CC1)[C@@H]1CCO[C@@H]2CCN(Cc3ccc(F)cc3)C[C@H]21 | 22.5% |
| O=C(N[C@@H]1CCCNC1)C1(Oc2ccc(Cl)cc2)CCNCC1 | -14.3% |
| Cn1cc(CNC2CCC(O)CC2)c(-c2cc3ccccc3o2)n1 (configuration not stated) | -29% |
| COc1c(CNC2CCCc3ccccc32)c(C(C)C)nn1C (configuration not stated) | 64.8% |
| Cn1cc(-c2nc(CN3CCN(CCO)CC3)cs2)cn1 | -59.9% |
| CC(C)(C)NC(=O)c1ccn(COc2ccccc2Cl)n1 | -35.7% |
| CCNc1ncc(CN2C[C@@H]3CC[C@H]2CN(C(=O)C2CCC2)C3)cn1 | -47.5% |
| CC(NC(=O)N1CCN(c2cccs2)CC1)c1ccncc1 (configuration not stated) | -28.9% |
| c1cncc(OCc2n[nH]c3c2CN(Cc2cccs2)C3)c1 | -109% |
| CCC1c2ccsc2CCN1C(=O)NCc1cccnc1OC (configuration not stated) | 46.8% |
| CCc1nc(C2CCCN2Cc2cc(C)nc3ccccc23)no1 (configuration not stated) | -64.8% |
| CC(=O)N[C@@H]1CN(C2CCN(c3ccccc3F)CC2)C[C@H]1C(C)C | -24.8% |
| COC(=O)COc1cc(NCc2c(C)noc2C)c(Cl)cc1C | -49.6% |

| SMILES | INHIBITION |
| --- | --- |
| Cn1ncc2c(NC3CCCN(C(=O)C4CC4)C3)nc(C(C)(C)C)nc21 (configuration not stated) | -74% |
| COc1cn(-c2ccccc2)nc1C(=O)NCCN1CCCC(C)C1 (configuration not stated) | -57.1% |
| CCN(CC)CCNc1ncc(-c2cc(C)no2)c(-c2ccoc2C)n1 | 61.9% |
| CCCN1CCC(CNC(=O)C2(c3ccccc3)CCC2)C1 (configuration not stated) | 66.3% |
| O=C(N1CCOCC1)N1CCC2(CC1)CN(c1ccccn1)CCO2 | -99.6% |
| COc1c(CNCC(O)c2cccc(F)c2)c(C)nn1C (configuration not stated) | -92.7% |
| CN(C)CC1(O)CCN(C(=O)Cc2ccc3c(c2)CCC3)C1 (configuration not stated) | -116% |
| Cc1ccccc1CN1CCC(c2nn(CCN)c3nccnc23)C1 (configuration not stated) | 60.9% |
| CC(C)c1cc(C(=O)N2CCOC3(CCCC3)C2)no1 | -111% |
| O=C(COc1coc(CN2CCOCC2)cc1=O)Nc1ccc(Cl)cc1 | -117% |
| Cc1nc(C(=O)NC2CCN(CCOc3ccc(Br)cc3)CC2)cs1 | 50% |
| CNC(=O)CNC1CC2(CCN(c3ncccn3)CC2)c2ccccc21 (configuration not stated) | -84.5% |
| COc1ccc(-c2noc(CN3CCc4cncnc4C3)n2)cc1 | 6.71% |
| CC(Cn1cccn1)NC(=O)N1CCN(Cc2ccsc2)CC1 (configuration not stated) | -55.3% |
| CC(C)COc1cncc(N2CCCN(c3ncccn3)CC2)n1 | -186% |
| CC(C#N)CSc1ccccc1NCC(=O)Nc1ccccc1 (configuration not stated) | -67.8% |
| COc1ccc(C(NCc2cccc(C#N)c2)C(C)C)cc1 (configuration not stated) | -11.2% |
| CCc1cc(N2CCSCC2)n2nc(C)c(C)c2n1 | -90.3% |
| NCC1Cc2cc(-c3cncc(C(=O)N4CCCCC4)n3)cc(F)c2O1 (configuration not stated) | 51.3% |
| O=S(=O)(c1ccc(Cl)s1)N1CCN(Cc2nc(-c3ccco3)cs2)CC1 | -66% |
| Cc1nn(C)c(C)c1-c1ccnc(N(C)Cc2nc(C(C)C)no2)n1 | 66.3% |
| CN(C)CC1(O)CCN(S(=O)(=O)c2ccc(Cl)cc2)C1 (configuration not stated) | 42.9% |
| COc1ccccc1OCCNCc1c(C(C)C)nn(C)c1N(C)C | 60.1% |
| CCC[C@H]1CN(S(=O)(=O)c2ccccc2)C[C@@H]1N | 16.5% |

| SMILES | INHIBITION |
| --- | --- |
| O=C1NCc2ccccc2CC12CCCN(Cc1ccsc1)C2 (configuration not stated) | 64.3% |
| CCc1nc2ccccc2c(=O)n1CC1(O)CCN(S(C)(=O)=O)CC1 | -59.6% |
| CN(CCO)c1nc(-c2ccccn2)nc2c1CCNC2 | -79.2% |
| Fc1ccccc1-c1nccnc1C1CCCNC1 (configuration not stated) | 10.7% |
| Cc1cnn(CC(=O)N2CCC(Nc3ccc(C)nn3)CC2)c1 | 56.7% |
| COc1ccc(CNC(C)c2ccc(Cl)c(Cl)c2)c(OC)c1OC (configuration not stated) | 66% |
| CCn1cc(CN2CCN(Cc3cc(C)cc(C)c3)C(=O)C2)cc1C#N | 68.4% |
| COc1cccc(CN2CCC3(CC2)CCN(c2ncccn2)C3)c1 | 0.0663% |
| N#CCCN(CCC#N)Cc1ccc(Br)c2cccnc12 | -103.4% |
| CN(C)C1CC2(CCN(C(=O)C3(C#N)CC3)CC2)c2ccccc21 (configuration not stated) | -28.5% |
| OC1(CNCc2ccc(F)c(C(F)(F)F)c2)CCSCC1 | 56.4% |
| CCOC(=O)C1CCN(C(=O)c2cnn(-c3ccccc3F)c2N)CC1 | -221% |
| Cc1c[nH]c(C2CCCN(C(=O)CCc3c(C)n[nH]c3C)C2)n1 (configuration not stated) | -98.1% |
| CN1CCCC1c1cccc(Cc2ccccc2F)n1 (configuration not stated) | -1.19% |
| COc1ccc(CNCc2c(C(C)C)nn(C)c2N(C)C)cn1 | -26.4% |
| O=C(NCCc1cccs1)[C@H]1CO[C@H]2CCN(C3CCC3)C[C@H]2C1 | -9.07% |
| Cc1cccc(CN2CCCC3(Cc4ccccc4CNC3=O)C2)n1 (configuration not stated) | -31.3% |
| O=C1CC2(CNCCN(C(=O)Nc3ccccc3)C2)CN1 (configuration not stated) | -59.9% |
| CN(C)c1ncnc2c1CCN(CC1CCOCC1)CC2 | -55.1% |
| c1cnc(N2CCOC3(CCN(CC4CCCCC4)CC3)C2)nc1 | 57.2% |
| COCc1ncn2c1CN(C(=O)c1cccc3cccnc13)CC2 | -90.6% |
| CCN(CC)Cc1nc2c(o1)CN(S(=O)(=O)c1cccs1)C2 | -61.5% |
| CN(C)CCN(Cc1ccc(Cl)cc1)C(=O)c1cnccn1 | 35.1% |
| N[C@@H]1c2ccccc2C2(CCN(c3ccc(C(F)(F)F)cn3)CC2)[C@H]1O | -38.4% |

| SMILES | INHIBITION |
| --- | --- |
| CCS(=O)(=O)N1C[C@H](c2nc(C)no2)C[C@H]2OCC[C@H]21 | -101% |
| Cc1cc(C(=O)NC2CCCc3c2cnn3-c2cccc(C)c2C)[nH]n1 (configuration not stated) | -1.74% |
| CCC(=O)N1CCCCC1c1nc(O)c2c(n1)CN(C(C)=O)CC2 (configuration not stated) | -29.8% |
| CC(C)C(=O)NCCC(=O)N1CCN(c2ccccn2)CC1 | -172% |
| Cc1nc(CNCC(C)c2nc3ccccc3o2)cs1 (configuration not stated) | -109% |
| CCC[C@H]1CN(Cc2cc(C#N)n(C)c2C)C[C@@H]1N(C)C | 20.2% |
| c1ccc(CN2CCn3c(Cn4cncn4)cnc3C2)nc1 | -53.9% |
| CC(C)CN1CCn2c(nc3cc(C(=O)NC(C)C)ccc32)C1 | -53.7% |
| Cc1ccc(CN2CC[C@@H](O)[C@@H]2Cc2ccccc2)o1 | 51.6% |
| CC(O)(CN1CCC2(CC1)OCCO2)c1cccc(C(F)(F)F)c1 (configuration not stated) | -7.98% |
| Cc1cc(C)c(CNC(=O)CCC2CCCO2)c(=O)[nH]1 (configuration not stated) | 53.2% |
| Nc1cc(N2CCC(c3cc(Cc4ccccc4)n[nH]3)CC2)ccn1 | 11.1% |
| CC(CCc1ccc(F)c(F)c1)NS(=O)(=O)Cc1ccon1 (configuration not stated) | -44.6% |
| O=C1CC(c2ccncc2)C2(CCN(C(=O)c3cccs3)CC2)N1 (configuration not stated) | -50.7% |
| Cn1cc(CNCCc2cccnc2)c(-c2cccnc2)n1 | -35.7% |
| CC(C)N1[C@H](CN2CCCC2)C[C@@H]2CN(Cc3cnn(C)c3)CC[C@@H]21 | -20.1% |
| Cc1nn(C)c2c(NC3CCCC3)nc(C3CC3)nc12 | -18.7% |
| CC(C)CN1CCC(NC(=O)c2ccc(F)cc2I)CC1 | 23.2% |
| CN1CCN(C[C@H]2CC[C@@H](Cc3ccc4c(c3)OCO4)O2)CC1 | -28.1% |
| Cc1csc2c(N3CCC(NCCCc4ccncc4)CC3)ncnc12 | 64.6% |
| CCn1cc(-c2cc(-c3cc(CN(C)C)cs3)nc(N)c2C#N)c(C)n1 | 60.3% |

Source: ChEMBL document CHEMBL4513216, “Probing the Open Global Health Chemical Diversity Library for Multistage-Active Starting Points for Next-Generation Antimalarials” (ACS Infect Dis, 2020)
